Measurements reported in PubChem BioAssay AID624296 (National Center for Advancing Translational Sciences (NCATS), 2012).
“And” between values parts separate entries of the source, which are not always exact repeats. Identical values can stand only once. The campaign covered roughly 350,000 compounds. About 9,900 (2.8%) were called active. A call without a number means that no potency is given here. Another 15% or so got no clear call; they are omitted. Calls follow the shape of the dose curve; as a rule, active = well fitted activation curve with a large enough effect; inconclusive = small, poorly fitted or top-dose-only effect; inactive = no such curve, though single readings can be large or run the other way. The sample as a whole holds a higher share of actives than the screen did. A structure can be active in one record and inactive in another.

Test: A quantitative high throughput screen for small molecules that induce DNA re-replication in MCF 10a normal breast cells. Also: nearly all actives have a fitted effect of over 50% in size.
Details: MCF 10A DNA re-replication, Hoechst nuclear intensity, 48 h; series mostly up to 46.1 µM
Potency is read from the fitted curve at half-maximal effect.

Structure (SMILES) | Potency
Cc1cccn2c(=O)c3cc(C#N)c(=NC(=O)c4cccnc4)n(CC4CCCO4)c3nc12 (stereo not drawn) | 13 µM (active)
Cc1nc2sc(C(=O)c3ccccc3)c(N)c2c2c1CCCC2 | 14.6 µM (active)
CCN(C(=O)COC(=O)c1ccccc1O)c1cccc2ccccc12 | inactive
COc1ccccc1-n1nnnc1S(=O)(=O)Cc1ccc(Cl)cc1 | 16.4 µM (active)
CC(NC(=O)CN(C)S(=O)(=O)c1ccc(F)cc1)C1CC2CCC1C2 (stereo not drawn) | inactive
C=CCSc1nsc(NC(=O)Nc2cccc(C(C)=O)c2)n1 | inactive
C#CCOCCOCCOCCNc1nc(N2CCN(C(=O)[C@H](CCC(=O)O)n3cc(CN)nn3)CC2)nc(N2CCN(C(=O)[C@H](CCC(=O)O)n3cc(CN)nn3)CC2)n1 | inactive
Nc1c(N(Cc2ccco2)C(=O)c2cccc(F)c2)c(=O)[nH]c(=O)n1Cc1ccccc1 | inactive
COc1cccc(C2=CC(=O)C[C@H](c3ccc(OC)c(OC)c3)C2)c1 | inactive
O=C1N[C@H](Cc2c[nH]c3ccccc23)COC(=O)[C@H](Cc2ccc(F)cc2)C/C=C\C[C@H]1CC(=O)N(CCO)Cc1ccccc1 | inactive
Cc1ccc(S(=O)(=O)N2[C@@H](c3cccc4ccccc34)C(C(=O)O)=C[C@H]2C(C)(C)C)cc1 | inactive
C/C(=N\NC(=O)c1ccccc1F)c1ccccn1 | 23.1 µM (active)
C=CCOC(=O)C1=C(C)NC(SCC(=O)OCC)=C(C#N)C1c1ccc(C)cc1 (stereo not drawn) | inactive
COC(=O)c1c(NC(=O)COc2ccc(Cl)cc2Cl)sc2c1CC(C)(C)NC2(C)C | 3.26 µM (active)
CN(C(=O)COC(=O)c1cc(=O)[nH]c2ccccc12)C1CCCCC1 | inactive
Cc1c(Cl)cccc1NC(=O)CC1SC(=NCC2CCCO2)NC1=O (stereo not drawn) | inactive
O=S(=O)(NCc1ccccn1)c1ccc(F)cc1 | inactive
CN(C)CCNC(=O)c1ccc(Cl)c2cc3ccccc3nc12 | inactive
Cc1ccnc(SCCn2c(Br)nc3c2c(=O)[nH]c(=O)n3C)n1 | inactive
CCSc1nnc(NC(=O)c2ccc(C)cc2)s1 | inactive
CCOC(=O)C1=C(CC)Nc2ccccc2N=C1NC(=O)c1cccc(S(=O)(=O)N2CCCC2)c1 | 23.1 µM (active)
Oc1c(Cl)cc(Cl)c(Cl)c1Cc1c(O)c(Cl)cc(Cl)c1Cl | inactive and 920 nM (active)
COc1cccc(-n2c(SCC(=O)NC3CCS(=O)(=O)C3)nc3ccccc3c2=O)c1 (stereo not drawn) | inactive
O=C(COC(=O)c1ccccn1)Nc1cccc2ccccc12 | inactive
COc1ccc2sc(-c3ccc(S(C)(=O)=O)cc3)c(-c3ccc(C(N)=O)cc3)c2c1 | 25.9 µM (active)

Structure (SMILES) | Potency
COC(=O)C1CC2=C(CC(C)(C)CC2=O)N(c2ccccc2)C1=O (stereo not drawn) | inactive
CCCCN1CC(CO)Oc2cccc(F)c2S1(=O)=O (stereo not drawn) | inactive
C=CCN1C=C(C(=O)c2ccccc2)C(=O)CC1 | inactive
CC1CCc2[nH]c3ccc(C(=O)N(C)CC(=O)Nc4cccc(F)c4)cc3c2C1 (stereo not drawn) | inactive
c1csc(-c2nc(-c3ccncc3)no2)c1 | inactive
Cn1c(=O)c2c(SCC(=O)N3CCOCC3)nc(C3CC3)nc2n(C)c1=O | inactive
CC(C)N(C(=O)CSc1nnc(NC2CC2)s1)c1ccccc1 | inactive
CC(CC(=O)Nc1cc(C(F)(F)F)ccc1Cl)c1ccccc1 (stereo not drawn) | inactive
O=C(COC(=O)Cc1ccc([N+](=O)[O-])cc1)NC1CCCCCC1 | inactive
N#Cc1cccc(NC(=O)C2CCCN(C(=O)c3ccc(Cl)cc3)C2)c1 (stereo not drawn) | inactive
Cc1ccc(S(=O)(=O)N2CCCCC2)cc1NC(=O)[C@@H]1CCCN1C(=O)c1cccs1 | inactive
CC(OC(=O)c1cc2ccccc2o1)C(=O)Nc1ccc(N2CCOCC2)cc1 (stereo not drawn) | inactive
Cc1nnc(NC(=O)c2ccc3nccnc3c2)s1 | inactive
Cc1nc(N2CCOCC2)nc2c1CCCC2 | inactive
CCOC(=O)c1sc(NC(=O)CSc2nnc(-c3ccco3)o2)c(C(=O)OCC)c1C | inactive
Cc1nc2c(C(=O)NCc3ccc4c(c3)OCO4)c[nH]n2c(=O)c1Cc1ccccc1F | 7.31 µM (active)
COc1cccc(CC2(CO)CCCN(Cc3ccc(OC(F)F)cc3)C2)c1 (stereo not drawn) | inactive
COc1ccc(CNC(=O)COC(=O)c2ccc(C)c(S(=O)(=O)N3CCOCC3)c2)cc1OC | inactive
C[C@]12CC[C@H](O)CC1=CCC1C2CC[C@@]2(C)C1CC[C@@H]2NC(=O)CCC(=O)O (stereo partly drawn) | inactive
COc1ccccc1N1CC(O)=C(c2nc3ccccc3s2)C1=N | inactive
CCOC(=O)c1sc(=S)n2c1[nH]c(=O)c1ccc(C(=O)OC)cc12 | inactive
CCC(=O)Nc1ccc(S(=O)(=O)NCC2CCCO2)cc1 (stereo not drawn) | inactive
Cc1cccc(OCc2nnc(SCn3nnc4ccccc4c3=O)o2)c1 | inactive
Nc1ccccc1SC(C[N+](=O)[O-])c1ccccc1 (stereo not drawn) | 10.3 µM (active)
CC1CC(=NNC(=O)C2COc3ccccc3O2)CC(C)(C)C1 (stereo not drawn) | inactive

Structure (SMILES) | Potency
CN(C(=O)CSc1nnc(-c2ccc3c(c2)OCO3)o1)C1CCS(=O)(=O)C1 (stereo not drawn) | inactive
O=S(=O)(NCC1CCCO1)c1ccc2ccccc2c1 (stereo not drawn) | 2.91 µM (active)
Cc1ccccc1C1CC(c2cccs2)=NN1S(C)(=O)=O (stereo not drawn) | inactive
CN(CC(=O)NC1CCN(Cc2ccccc2)CC1)S(=O)(=O)c1ccc(Cl)s1 | inactive
CC(C)CN1CC(C)C(=O)N(c2ccccc2)C1=S (stereo not drawn) | inactive
C=CC[C@H](CC(=O)OC(C)(C)C)C(=O)OC[C@H]1CCCN1C(=O)[C@H](CC=C)CC(=O)N(CCO)Cc1ccccc1 | inactive
O=C(Nc1ccccc1N1CCCC1)c1ccc2ccccc2c1 | inactive
COc1ccc2nc(SCC(=O)Nc3c(C)cc(C)cc3C)[nH]c2c1 | inactive
CNC(=S)NNC(=O)c1oc2nc(-c3ccccc3)cc(-c3ccco3)c2c1N | inactive
O=C(C1CC(=O)N(C2CCCC2)C1)N1CCN(c2cccc(C(F)(F)F)c2)CC1 (stereo not drawn) | inactive
Cc1cccc(NC(=O)c2cccc(C(F)(F)F)c2)c1 | inactive
Cc1cccc(OCc2nnc(SCc3nc4cc(C(F)(F)F)ccc4c(=O)[nH]3)o2)c1 | 5.8 µM (active)
CC(=O)C[C@H](O)CC(=O)[C@@H]1OC(=O)[C@@H](C)C/C=C\Cc2ccccc21 | inactive
O=C(N/N=C/c1ccc([N+](=O)[O-])o1)c1cccc(S(=O)(=O)N2CCOCC2)c1 | inactive
COc1ccc(N2CCN(C(CNS(=O)(=O)c3ccc(C)cc3)c3ccccc3)CC2)cc1 (stereo not drawn) | inactive
CCOC(=O)C1CCN(c2ncnc3c2c(-c2ccccc2)cn3-c2ccc(C)cc2)CC1 | inactive
CCCOc1ccccc1C1CC(=O)Nc2cc3c(cc21)OCO3 (stereo not drawn) | 6.51 µM (active)
COc1ccc([C@H]2CC(=O)C=C(c3ccc(CO)cc3)C2)cc1 | inactive
Cc1cc(=O)n2[nH]c(-c3cccc(Cl)c3)cc2n1 | inactive
COc1ccc(OC)c(-c2csc(NC(=O)COC(=O)C3CC3)n2)c1 | inactive
CCOC(=O)[C@H]1[C@H]2COc3ccc(C)cc3[C@@H]2N2C(=O)CN(Cc3ccc(F)cc3)C(=O)[C@@]12C | inactive
CCc1nc(C)cn1S(=O)(=O)c1cc([N+](=O)[O-])ccc1Cl | 6.51 µM (active)
O=C1[C@@H](c2ccccc2)[C@@H](c2ccccc2)N1c1cccnc1 | inactive
CN(Cc1ccc(CNC[C@H]2O[C@@H](n3cnc4c(N)ncnc43)[C@H](O)[C@@H]2O)o1)S(C)(=O)=O | inactive
COc1cccc2c1C(=O)c1c(O)c3c(c(O)c1C2=O)CC(O)(C(C)=NNC(=O)c1ccc(Cl)c(Cl)c1)CC3OC1CC(N)C(O)C(C)O1 (stereo not drawn) | inactive

Structure (SMILES) | Potency
CCN(CC(=O)Nc1cc(Cl)ccc1C)C(=O)CSCc1ccccc1 | inactive
O=C1NCC(Nc2ccccc2)C(=O)N1 (stereo not drawn) | inactive
COC(=O)c1ccc(CNC(=O)c2ccc(S(=O)(=O)N3CCCCCC3)cc2)cc1 | inactive
COc1cc(OC)c(C(=O)NNC(=O)c2ccccc2-n2cccc2)cc1OC | inactive
CC1CCN(c2ccc(C(=O)NCc3ccc4c(c3)OCO4)cc2[N+](=O)[O-])CC1 | inactive
Cc1cc(C)c2c3c(sc2n1)C(c1ccccc1)C(C#N)=C(N)O3 (stereo not drawn) | 2.82 µM (active)
CCOc1cc(/C=C(\C#N)c2nc(-c3cccs3)c(NC(C)=O)s2)ccc1O | 5.8 µM (active)
Cc1cc(C)n(CC(O)CN(c2ccccc2)S(=O)(=O)c2ccc3ccccc3c2)n1 (stereo not drawn) | inactive
COc1cccc(NC(=O)CN(C)C(=O)/C=C/c2cc(OC)ccc2OC)c1 | inactive
CC(C)(C)OC(=O)N[C@H](C(=O)OC(C)(C)C)c1ccc(Br)cc1 | inactive
Cc1ccc(NC(=S)NC(=O)c2ccc(-c3ccccc3)cc2)cc1 | inactive
COc1ccc(OC)c(NC(=O)COC(=O)Cc2ccsc2)c1 | inactive
O=C(NCC1CCCO1)c1cc(-c2ccccc2)nc2ccccc12 (stereo not drawn) | inactive
O=C(Cc1ccc(NC(=O)C2CCCN(C(=O)CCc3ccccc3)C2)cc1)Nc1ccc(C(=O)N2CCOCC2)cc1 (stereo not drawn) | inactive
CCOC(=O)c1sc2nc(SC)nc(-c3ccccc3)c2c1N | inactive
CCN(CC(=O)Nc1ccccc1C(=O)NC1CC1)Cc1cccs1 | inactive
O=C(CN1C(=O)NC2(CCCCC2)C1=O)N1CCN(C(=O)c2cccs2)CC1 | inactive
Cc1cccc(CS(=O)(=O)c2ncc(Cl)c(C(=O)Nc3ccc(F)cc3)n2)c1 | inactive
COc1ccc(/C=C2/CCCc3ccccc3C2=O)cc1 | 1.64 µM (active)
O=C1c2ccccc2C2=Nc3ccccc3SC(c3ccccc3F)C12 (stereo not drawn) | 6.51 µM (active)
Cc1cc(C)n(-c2nnc(N3CCN(c4ccccc4)CC3)nn2)n1 | inactive
COc1ccc(S(=O)(=O)N2CCN(c3cnccn3)CC2)cc1 | inactive
CCOc1ccccc1Nc1nnc(SCc2ccc(C(=O)OC)o2)s1 | 18.4 µM (active)
